A selection: hits, their analogues and other compounds. The true share with any hit is near 21%.
TDP1 cell noCPT – qHTS for Inhibitors of human tyrosyl-DNA phosphodiesterase 1 (TDP1): qHTS in cells in absence of CPT. 420,000 tested, 15% active. Potency, µM (doses to about 46.2 µM), without a hit: at the top dose activity change, negative = growth inhibition, actives largely listed as inhibitors. AID 686978, 2013. DT40 Tdp1-/- hTDP1 cells, no CPT, ATP luminescence, 48 h; also: potency is read from the fitted curve at half-maximal effect; % is scaled to controls: 0 for no effect and ±100 for the full control effect; nearly all actives have a fitted effect of over 55% in size
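Compound effects on proliferation are scored in DT40 Tdp1-/-;hTDP1 cells in the absence of CPT. ATP levels (CellTiter-Glo luminescence) are recorded after a ≥48 hr, 37 °C incubation.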
D3 antag – antagonists of human D3 dopamine receptor | D3R cells, DiscoveRx beta-arrestin luminescence, antagonist mode; active compounds read low | max response, negative = inhibition, % | 360,000 tested, 2.5% active | AID 652054; in the data active = max response below about -50%; inconclusive = no clear call, values can overlap the other calls; also: % is scaled to controls: 0 for no effect and ±100 for the full control effect
Target sequence (P35462 whole entry, looked up): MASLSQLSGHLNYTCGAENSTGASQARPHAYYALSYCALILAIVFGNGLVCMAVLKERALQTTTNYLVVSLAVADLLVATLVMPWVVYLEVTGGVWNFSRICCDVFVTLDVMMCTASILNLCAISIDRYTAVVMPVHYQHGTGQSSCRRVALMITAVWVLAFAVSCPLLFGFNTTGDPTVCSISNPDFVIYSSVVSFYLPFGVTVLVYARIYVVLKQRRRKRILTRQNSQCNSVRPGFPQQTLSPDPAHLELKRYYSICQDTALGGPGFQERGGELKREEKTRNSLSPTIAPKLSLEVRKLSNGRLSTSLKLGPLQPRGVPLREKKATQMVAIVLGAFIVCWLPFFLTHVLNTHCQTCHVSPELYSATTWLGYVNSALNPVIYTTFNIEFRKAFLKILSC
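Cells expressing the human receptor were seeded at 1500 cells/well, incubated overnight at 37 degrees C in 5% CO2, then exposed to library compounds with dopamine controls for 90 minutes at 37 degrees C before luminescent detection.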
DT40 TDP1 CPT – DT40-hTDP1 cell growth loss with CPT. chicken DT40 Tdp1-/-;hTDP1 cells + 20 nM CPT, ATP luminescence, 48 h. Potency, µM (titrated, usually from 46.2 µM), inactives show at the top dose activity change, negative = growth inhibition, most hits filed as inhibitors. 420,000 tested, 12% active. AID 686979; also: potency is read from the fitted curve at half-maximal effect; % is scaled to controls: 0 for no effect and ±100 for the full control effect; nearly all actives have a fitted effect of over 55% in size
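Chicken DT40 Tdp1-/- cells stably complemented with human TDP1 were seeded at 400 cells/well in medium containing 20 nM camptothecin, exposed to pin-transferred compounds, and grown at 37 °C for at least 48 hr. Viability was read as ATP luminescence.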
IL-1B inflam inh – inflammasome signaling inhibition, IL-1 beta readout; 360,000 tested, 4.7% active; THP-1 LPS/ATP IL-1B secretion, AlphaLISA, 16 h; active compounds read low; AID 743279; activity change, % at 57.5 µM; in the data active = activity change below about -50%; inconclusive = mostly about -30% to -49%; also: % is scaled to controls: 0 for no effect and ±100 for the full control effect
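Secreted IL-1B measured by AlphaLISA bead assay after 16 h compound exposure of THP-1 cells; compounds (final up to 57.5 uM) added 1 h before LPS (250 ng/mL) and ATP (1.25 mM) stimulation; lower signal means less secretion.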
ClpP mod – qHTS Assay for Activators of ClpP. ATP-dependent Clp protease proteolytic subunit (Bacillus subtilis (strain 168)), P80244. Potency, µM (titrated, usually from 57.5 µM), for the others: at the highest dose activity change, negative = active. AID 651965, 2013. purified B. subtilis ClpP, FRET peptide cleavage, 20 min. 340,000 tested, 1.9% active; active = well fitted falling curve with a large enough effect; inconclusive = small, poorly fitted or top-dose-only effect; inactive = no such curve, though single readings can be large or run the other way; also: potency is read from the fitted curve at half-maximal effect; the source files actives as falling curves though it sought activators and does not explain the sign; nearly all actives have a fitted effect of over 65% in size
Target sequence (P80244 whole entry, looked up): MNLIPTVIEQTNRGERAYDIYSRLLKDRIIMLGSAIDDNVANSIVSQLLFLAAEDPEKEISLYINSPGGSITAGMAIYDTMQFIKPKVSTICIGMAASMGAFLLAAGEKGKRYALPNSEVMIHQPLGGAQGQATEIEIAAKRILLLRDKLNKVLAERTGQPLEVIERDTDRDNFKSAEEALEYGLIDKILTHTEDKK
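FRET quenching reversal measured ClpP activation: 10 microg/mL B. subtilis ClpP at pH 8 with the FRET-FV decapeptide, read at 430 nm after 320 nm excitation. The 20-min minus 0-min signal was scaled between DMSO/no-enzyme wells and ADEP (5.8 microM final).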
DRD3 agonist – D3 dopamine receptor (human) agonism. P35462. D3R DiscoveRx beta-arrestin cells, luminescence, 90 min. max activation, %. 410,000 tested, 0.58% active. AID 652048; in the data active = max activation above about 30%; also: 0% is about no effect
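Agonist mode: compounds and dopamine controls were applied to plated cells for 90 min at 37 degrees C after an overnight attachment at 1500 cells/well. Luminescent read-out followed 30 - 60 minutes at room temperature with DiscoveRx detection reagent.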
The depositor's hits bear a star; i = inactive; ? = inconclusive; · = not tested or not shown. Unless noted, calls follow the shape of the dose curve; as a rule, active = well fitted inhibition curve with a large enough effect; inconclusive = small, poorly fitted or top-dose-only effect; inactive = flat fitted curve, though single readings scatter.

SMILES	TDP1 cell noCPT	D3 antag	DT40 TDP1 CPT	IL-1B inflam inh	ClpP mod	DRD3 agonist
COc1ccc2cnn(-c3ccccc3)c(=O)c2c1OC	?	0	?	-18	-11%	-3
CCc1cc(-c2cnnn2Cc2ccccc2)ccc1-c1cn(CC(C)C)nn1	10µM*	-20	?	?	?	4
O=C(O)c1cc(-c2ccc3c(c2)OCO3)nc2ccccc12	-25%	-15	?	28	-4%	-7
O=c1c2ccc([N+](=O)[O-])cc2ncn1CCOc1cccc(Br)c1	10µM*	65	?	13	·	32*
Cc1cc(C)c(NC(=O)CN(C)CC(=O)Nc2cccc(S(=O)(=O)N(C)c3ccccc3)c2)c(C)c1	23µM*	9	?	?	-5%	10
COCCCNC(=O)c1csc([C@H]2C[C@H](O)[C@@H](CO)O2)n1	5%	-2	0%	3	-1%	6
NNC(=O)COc1ccc(C(F)(F)F)cc1	-15%	-2	3%	-2	1%	-1
O=S(=O)(c1ccc(SCCOc2ccc(F)cc2)nc1)N1CCCC1	?	-2	-27%	0	-6%	0
COc1ccc(NCc2cc(=O)[nH]c3ccccc23)cc1	-20%	-13	-3%	-24	-12%	-10
O=C(c1ccc([N+](=O)[O-])cc1)N1CCN(c2ccc(Nc3ccccc3)nn2)CC1	?	·	?	·	1%	11
CC(CN1CCC(n2nccc2NC(=O)CCCc2ccccc2)CC1)c1ccccc1 (stereo not drawn)	?	?	?	-11	-1%	-13
CN1/C(=C\C(=O)c2cccs2)C(C)(C)c2ccccc21	-11%	14	-11%	0	1%	-9
COc1cccc(C(=O)NC2CC3CCCC(C2)N3CC(=O)Nc2ccccc2C(F)(F)F)c1 (stereo not drawn)	16µM*	-15	?	-16	·	-11
COc1ccc(N2CCN(C(=O)C(=O)c3cc(OC)c(OC)c(OC)c3)CC2)cc1	-26%	0	-24%	10	-1%	-4
CC(=O)NC(CC(=O)OCC(=O)NCCc1ccccc1)c1ccccc1 (stereo not drawn)	0%	6	-9%	9	0%	2
COc1ccc(OC)c(C2Nc3c(C)cc(C)cc3-c3cc(C)nn32)c1 (stereo not drawn)	21µM*	·	16µM*	·	4%	-6
O=C(c1ccc(Cl)cc1)C1CCN(CC(=O)N2CCCCC2)CC1	?	-10	?	21	·	-3
C/C(Cn1nnc([N+](=O)[O-])n1)=N\NC(=O)c1ccncc1	21µM*	14	16µM*	46	·	2
CCOC(=O)c1ccc(NC(=O)CSc2cn(CC(=O)N3CCCC3)c3ccccc23)cc1	18µM*	·	?	·	-1%	3
CCOC(=O)c1oc2ccccc2c1CN1CCN(c2ccccc2)CC1	18µM*	-77*	?	-6	-2%	-4
CCc1ccccc1N(C(C)=O)c1nc(CN=C=S)cs1	?	-4	23µM*	2	-1%	0
CCC(c1nnnn1-c1ccc2c(c1)OCCO2)N1CCN(c2cccc(C)c2C)CC1 (stereo not drawn)	18µM*	1	?	-12	-10%	-4
CCn1c(SCC(=O)N2CCCCCC2)nc2c([nH]c3ccccc32)c1=O	-11%	5	-18%	i	-9%	5
Cc1cc2c(cc1C)-n1nnnc1C(N1CCN(c3ccccc3F)CC1)C(=O)N2 (stereo not drawn)	18µM*	20	18µM*	7	0%	5
O=C1/C(=C/c2ccccc2Cl)SC(=S)N1CCC(=O)N1CCCCC1CCO (stereo not drawn)	10µM*	14	16µM*	?	-2%	12
SMILES	TDP1 cell noCPT	D3 antag	DT40 TDP1 CPT	IL-1B inflam inh	ClpP mod	DRD3 agonist
CC(=O)C1=C(C)NC(SCC(=O)c2ccc(Cl)c(Cl)c2)=C(C#N)C1c1ccco1 (stereo not drawn)	?	12	?	-57*	0%	17
Cc1cccc(OCc2nnc(SCC(=O)N(c3ccccc3)C3CCS(=O)(=O)C3)o2)c1 (stereo not drawn)	-24%	6	?	-3	-1%	8
CN(C)S(=O)(=O)c1ccc(C(=O)N2CCN=C2SCc2cccnc2)cc1	-36%	-19	-16%	15	-3%	-2
Cc1ccnc(NCc2cc(Cl)ccc2O)c1	?	-23	?	-7	-2%	-4
C=CCN(CC=C)Cc1c(O)ccc2c1oc(=O)c1ccccc12	-23%	-62*	?	-25	-6%	-29
CCOC(=O)Nc1ccc(C)cc1NC(=O)OCC	-14%	-12	-8%	22	1%	-3
O=C(C[C@@H]1C/C=C\C[C@H](Cc2ccc(F)cc2)C(=O)OC[C@@H]2CCCN2C1=O)N[C@H](CO)Cc1ccccc1	16µM*	-14	18µM*	-1	-1%	0
COC(=O)c1[nH]c2ccccc2c1NC(=O)CCN1CCSCC1	-2%	-57*	3%	20	?	1
Cc1cc2nc(C3CCN(Cc4nnnn4Cc4cccs4)CC3)[nH]c2cc1C	6.3µM*	-4	3.5µM*	-14	-3%	-10
CC(=O)Nc1ccc(Nc2nc(Nc3ccc(Cl)cc3)nc(N3CCOCC3)n2)cc1	0.79µM*	·	1.3µM*	·	-14%	·
CCOC(=O)C1=C(CN2CCN(c3cccc(Cl)c3)CC2)NC(=O)NC1c1ccc(Cl)cc1 (stereo not drawn)	21µM*	·	?	·	-3%	0
Cc1ccn2cc(CNC(=O)c3cccc(C(F)(F)F)c3)nc2c1	0%	·	0%	·	-14%	-25
O=C(COC(=O)c1ccc(O)cc1)Nc1ccc2c(c1)OCCO2	3.3µM*	1	10µM*	7	-3%	-5
CCNc1ccccc1CP(=O)(c1ccccc1)c1ccccc1O (stereo not drawn)	2.6µM*	0	?	-5	·	-7
CN(c1nc2ccccc2[nH]c1=O)C1CCCCC1	?	3	?	25	·	3
COc1ccc(C2C=C(c3ccc(C)cc3)Nc3c(C(=O)Nc4ccccc4)cnn32)cc1 (stereo not drawn)	?	·	?	·	-3%	-2
Cc1ccc(CNC(=O)Cn2ccn(-c3cccc(Cl)c3)c(=O)c2=O)cc1	-29%	·	-28%	·	?	5
COc1ccc2oc(C(=O)OCC(=O)N3CCN(C(C)=O)CC3)c(C)c2c1	6%	15	8%	2	25µM*	-3
CCCCCCC[N+](CC)(CC)CCCCc1ccc(Cl)cc1	0.21µM*	?	0.65µM*	?	1%	-43
COc1ccc2c(c1)CCc1c(C(=O)Nc3ccc(F)c(Cl)c3)noc1-2	-12%	·	-17%	·	1%	-3

Screening results from PubChem BioAssay.
